Experimental data reported in PubChem BioAssay AID1159580 (chemical genetic matrix, 2015).
Hit rate of the full screen: of about 5,500 compounds, about 2,000 (36%) were called active. Inconclusive results (about 18%) are left out. Rule as the data show it: active = normalized growth mostly below about 0.91 (no sharp cut-off); inconclusive = no clear call, values can overlap the other calls; inactive = mostly above about 0.92. The list shows a part of the results.

Experiment: chemical genetic growth profiling, strain panel (AID 1159580);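 also: tested at 20 µM; growth read once vehicle control cultures reached saturation at 30 °C; 1 = growth at the plate median or of vehicle wells; lower values mean less growth of the strain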
Settings: S. cerevisiae deletion strains, growth OD

Measured: normalized growth

Cc1ccc(-c2nn[nH]n2)cc1Cl
inactive: locus YAL013W, strain DEP1, stronger effect = lower value 0.965 | locus YBR229C, strain ROT2, stronger effect = lower value 0.963 | locus YDL101C, strain DUN1, stronger effect = lower value 0.985 | locus YDL134C, strain PPH21, stronger effect = lower value 0.997 | locus YDR150W, strain NUM1, stronger effect = lower value 0.935 | locus YEL061C, strain CIN8, stronger effect = lower value 0.983 | locus YGR078C, strain PAC10, stronger effect = lower value 0.967 | locus YGR229C, strain SMI1, stronger effect = lower value 0.984 | locus YHR030C, strain SLT2, stronger effect = lower value 1 | locus YHR087W, strain rtc3, stronger effect = lower value 0.975 | locus YJR043C, strain POL32, stronger effect = lower value 0.932 | locus YJR075W, strain HOC1, stronger effect = lower value 0.966 | locus YLR039C, strain RIC1, stronger effect = lower value 1 | locus YLR058C, strain SHM2 (second series), stronger effect = lower value 0.962 | locus YLR085C, strain ARP6, stronger effect = lower value 1 | locus YLR262C, strain YPT6, stronger effect = lower value 1 | locus YML094W, strain GIM5, stronger effect = lower value 1 | locus YMR219W, strain ESC1, stronger effect = lower value 0.97 | locus YMR263W, strain SAP30, stronger effect = lower value 0.933 | locus YNL153C, strain GIM3, stronger effect = lower value 0.969 | locus YNL298W, strain CLA4 (second series), stronger effect = lower value 1.02 | locus YNL322C, strain KRE1, stronger effect = lower value 0.947 | locus YNR030W, strain Alg12, stronger effect = lower value 1 | locus YOL006C, strain TOP1, stronger effect = lower value 1.07 | locus YPL055C, strain LGE1, stronger effect = lower value 0.944 | locus YPL241C, strain CIN2, stronger effect = lower value 1.12 | locus YPR135W, strain CTF4, stronger effect = lower value 1.03
